The list is not random: actives were taken first. Their share in the collection is about 6.2%.
HT1080 IDH1KD tx: qHTS for induction of synthetic lethality in tumor cells producing 2HG: qHTS for the HT-1080-IDH1KD cell line; HT-1080 IDH1 knockdown viability, ATP luminescence, 48 h; Potency, µM (top dose mostly 46.1 µM), inactives show at the highest dose activity, negative = toxicity, actives largely listed as cytotoxic; 360,000 tested, 2% active; AID 686971, 2013;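 also: 0% = DMSO wells and -100% = cell-free medium wells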
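Assay cells: HT-1080 with IDH1 knockdown, 750 per well, RPMI/5% FBS. Exposure: 48 h at 37 °C following 2 h pre-incubation. Read: CellTiter-Glo luminescence; fitted concentration-response, curve class assigned.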
ATXN2 expr inh: Primary qHTS for Inhibitors of ATXN expression; 360,000 tested, 0.72% active; Potency, µM (titrated, usually from 57 µM), inactives show at the highest dose activity change, negative = inhibition, usual class: inhibitors; HEK-293 ATXN2-luciferase reporter, luminescence, 24 h; AID 1745845, 2022; also: % is scaled to controls: 0 for no effect and ±100 for the full control effect; nearly all actives have a fitted effect of over 55% in size
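ATXN2-luciferase reporter cells (luciferase flanked by upstream and downstream ATXN2 gene portions) were treated 24 h at 37 °C with compounds at up to 57 uM. SteadyGlo luminescence gave expression; GF-AFC fluorescence gave viability.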
HT1080-NT tox: qHTS for induction of synthetic lethality in tumor cells producing 2HG: qHTS for the HT-1080-NT fibrosarcoma cell line; HT-1080-NT fibrosarcoma viability, CellTiter-Glo ATP luminescence, 48 h; Potency, µM (titrated, usually from 46.1 µM), for inactives: at the highest dose activity, negative = less viability, usual class: cytotoxic; 360,000 tested, 1.6% active; AID 686970, 2013;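 also: NT is the 2HG producing partner of a matched IDH1 knockdown line; 0% = DMSO-treated cells and -100% = media-only wells without cells; nearly all actives have a fitted effect of over 55% in size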
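HT-1080-NT; 750 cells/well; 5% FBS RPMI; 48 h compound, 37 degrees C; CellTiter-Glo luminescence; curve fitting and curve-class assignment.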
S2 tox: Viability Counterscreen for Primary qHTS for Inhibitors of ATXN expression. S2 cells (HEK-293 line with an ATXN2-luciferase reporter) viability, CellTiter-Fluor protease fluorescence, 24 h. Potency, µM (series often up to 56.7 µM), actives largely listed as cytotoxic. 400,000 tested, 0.49% active; also: nearly all actives have a fitted effect of over 40% in size
KB-V1 MDR tox: qHTS assay for MDR1-selective chemotherapeutics: Primary screen using the drug-selected MDR subline cells KB-V1; KB-V1 MDR cells viability, CellTiter-Glo, 72 h; 400,000 tested, 3.4% active; Potency, µM (doses to about 46.1 µM), hits mostly cytotoxic; also: % is scaled to controls: 0 for no effect and ±100 for the full control effect; nearly all actives have a fitted effect of over 60% in size
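KB-V1 cells (P-gp-expressing MDR subline of KB-3-1) in phenol-red-free DMEM with 10% FBS were exposed to library compounds over a concentration series for 72 h at 37 degrees C. Viability read by CellTiter-Glo luminescence; concentration-effect curves fitted after normalization.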
KB-3-1 cytotox: qHTS assay for MDR1-selective chemotherapeutics: Primary screen using the parental adenocarcinoma cell KB-3-1. KB-3-1 viability, CellTiter-Glo ATP luminescence, 72 h. Potency, µM (doses to about 46.1 µM), most hits filed as cytotoxic. 400,000 tested, 1.4% active. AID 1347075, 2019; also: % is scaled to controls: 0 for no effect and ±100 for the full control effect; nearly all actives have a fitted effect of over 60% in size
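Parental KB-3-1 viability, qHTS format: 72 h compound exposure, 37 °C; CellTiter-Glo; media-only wells and DMSO plates as controls; concentration-effect fits on corrected data.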
Starred values were filed as active, the others as inactive; i = inactive; ? = inconclusive; . = no result given; ! = repeats disagree; [ ] = another dose, or the depositor's remark. Calls follow the shape of the dose curve; as a rule, active = well fitted curve in the direction sought with a large enough effect; inconclusive = small, poorly fitted or top-dose-only effect, or another doubt; inactive = no such curve, though single readings can be large; an effect the other way counts as inactive or inconclusive. Potency is read from the fitted curve at half-maximal effect.

SMILES	HT1080 IDH1KD tx	ATXN2 expr inh	HT1080-NT tox	S2 tox	KB-V1 MDR tox	KB-3-1 cytotox
CCOC(=O)c1ccc(NC(=O)C2CCCN(S(=O)(=O)c3ccc(F)cc3)C2)cc1 (stereo not drawn)	?	32µM*	?	?	?	i
CCOc1ccc(C(=O)c2oc3ccccc3c2NC(=O)c2cc(-c3ccccc3)on2)cc1	.	10%	.	.	i	i
COc1ccccc1-c1ncn(Cc2cccc(-c3ccccc3)c2)c1-c1cc(C)cc(C)c1	?	.	?	.	16µM*	?
O=C(Nc1cccc(C(F)(F)F)c1)C1CCCN1S(=O)(=O)c1cccc2cccnc12 (stereo not drawn)	-28%	?	-9%	i	2.6µM*	i
CNC(=O)[C@H](CC1=CN=C2C=CCC=C12)NC(=O)[C@@H](CC(=O)NO)CC(C)C	.	0.017µM*	.	.	.	.
COc1ccc(Nc2nc3cc(-c4ccsc4)sc3c(=O)n2C)cc1OC	-20%	-12%	-21%	i	i	i
Cc1cc(NCC2CCCCC2)nc2ccccc12	7.3µM*	-13%	?	i	9.2µM*	i
Cc1ccc2c(c1)c1c(n2CC(O)Cn2c(C)nc3ccccc32)C(=O)CCC1 (stereo not drawn)	8%	-3%	19%	i	i	?
O=c1[nH][nH]c2cc([N+](=O)[O-])ccc12	15µM*	-31%	4.1µM*	i	?	?
COC(=O)C1=C(C)NC(C)=C(C(=O)OCCN2CCN(C(c3ccccc3)c3ccccc3)CC2)C1c1cccc([N+](=O)[O-])c1 (stereo not drawn)	.	14µM*	.	?	.	.
NS(=O)(=O)c1ccc(N/N=C2/CCCCC2C2CCCCC2)c([N+](=O)[O-])c1 (stereo not drawn)	?	?	18µM*	?	i	?
COCCN1CCC(CNCc2cn[nH]c2-c2ccc(C)c(C)c2)C1 (stereo not drawn)	-14%	3%	-18%	i	?	i
OC[C@@H]1CN(Cc2ccc(-c3ccccc3)cc2)C[C@H](n2cnc3c(Nc4ccccc4)ncnc32)O1	10µM*	?	?	i	21µM*	13µM*
COCCNC(=O)/C(C#N)=C\c1ccc(CNC(=O)C(=O)Nc2ccc(C)c(C)c2)o1	-5%	4%	0%	i	i	i
Nc1ncnc(N2CCc3ccccc32)c1[N+](=O)[O-]	6%	-22%	-5%	?	13µM*	?
CCCCNC(=O)C1(C)CCCCN1C(=O)c1cncc(Br)c1 (stereo not drawn)	0%	-1%	6%	i	i	i
Cc1ccc(Cl)cc1NC(=O)c1cnn2c1NC(c1ccco1)CC2C(F)(F)F (stereo not drawn)	-14%	-12%	-19%	i	i	i
CCOc1ccc(OCc2cccc(C(=O)N3CCCCCC3)c2)cc1	-1%	.	-16%	i	?	i
O=C1Nc2ccc(Br)cc2/C1=C/C(=O)c1ccc2c(c1)OCO2	?	.	?	20µM*	?	?
Cc1cnc(-n2ncc(C(=O)NCC3COCCO3)c2C2CC2)nc1-c1cccs1 (stereo not drawn)	.	.	.	i	.	.
Cc1nn(-c2ccccc2)c2c1C(=O)N(c1ccccc1)C(=O)C(C)(C)C2	-4%	-8%	-3%	i	i	i
COc1ccc(CN(C)C(=O)c2cccc(S(=O)(=O)N3CCc4ccccc43)c2)c(OC)c1	-12%	-13%	-9%[9.24 µM]	i	?	18µM*

Screening data deposited in PubChem BioAssay by National Center for Advancing Translational Sciences (NCATS).
